# Screening data as filed in PubChem.
# FBPA coupling cs – counter-screen for Giardia aldolase inhibitors: coupling enzyme system | coupling enzyme system counterscreen, AmpLite Red fluorescence | activity change, negative = inhibition, % at 58.2 µM, hits read low | 290,000 tested, 0.67% active | AID 2472; in the data active = activity change below about -30%
#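 Counterscreen of the coupled detection system alone, without aldolase: glyceraldehyde-3-phosphate coupling enzymes plus AmpLite Red readout. Compounds at 57.5 uM final, 10 min RT preincubation, 20 min RT reaction, fluorescence 525/598 nm.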
# Tau FP inhib – tau fibrillization inhibition (FP); P10636; K18 P301L tau heparin fibrillization, Alexa594 FP, 6 h; Potency, µM (titrated, usually from 57.7 µM), inactives show top-dose activity, negative = inhibition, actives largely listed as inhibitors; 280,000 tested, 0.39% active; AID 1468; also: potency is read from the fitted curve at half-maximal effect; nearly all actives have a fitted effect of over 55% in size
# Target sequence (P10636 561-689 P618L limits assumed): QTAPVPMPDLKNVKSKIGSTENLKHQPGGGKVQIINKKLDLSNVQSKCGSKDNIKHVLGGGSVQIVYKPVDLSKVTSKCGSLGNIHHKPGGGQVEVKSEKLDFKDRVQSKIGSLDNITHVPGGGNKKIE
#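 FP of Alexa 594-tau after heparin (20 uM) induction. Substrate: human K18 P301L, 15 uM unlabeled, 0.24 uM labeled. Buffer 100 mM sodium acetate pH 7. 6 hr, 37 C.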
# Tau fluor counter – counter-screen for tau fibril formation inhibitors; tau K18 P301L Alexa594 fluorescence, heparin fibrillization; Potency, µM (doses to about 57.7 µM), inactives show top-dose activity change, negative = decrease; 280,000 tested, 0.93% active; also: potency is read from the fitted curve at half-maximal effect; nearly all actives have a fitted effect of over 55% in size
#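 Human tau K18 P301L (15 uM unlabeled, 0.24 uM Alexa 594-labeled) in 100 mM sodium acetate pH 7 with 20 uM heparin, 6 hr at 37 C. ThT 30 uM added, 1 hr ambient; Alexa 594 FP and total fluorescence read at 555/632 nm.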
# Tau ThT inhib – inhibitors of human tau fibril formation, thioflavin T binding; recombinant tau K18 P301L (four-repeat tau fragment), heparin-induced fibrillization, ThT fluorescence; Potency, µM (titrated, usually from 57.4 µM), inactives show at the top dose activity, negative = inhibition, actives largely listed as inhibitors; P10636; AID 1460; 270,000 tested, 2.1% active; also: potency is read from the fitted curve at half-maximal effect; nearly all actives have a fitted effect of over 55% in size
#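 Heparin-induced fibrillization of the P301L-mutant K18 repeat-domain fragment of human tau was followed by ThT binding in quantitative high-throughput format.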
# Sfp inh – inhibitors of Bacillus subtilis Sfp phosphopantetheinyl transferase | Q9F4F7 | Biochemical Sfp PPTase activity, qHTS | Potency, µM, without a hit: largest response in the series, negative = inhibition, most hits filed as inhibitors | 310,000 tested, 3.5% active;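 also: the enzyme is Sfp with the accession as filed and its product quenches rhodamine fluorescence; potency is read from the fitted curve at half-maximal effect; 0% = enzyme reaction without inhibitor and -100% = no enzyme wells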
#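 Step 1, compound plus 15 nM Sfp-PPTase, 15 min, room temperature. Step 2, add rhodamine-CoA (5 uM) and BHQ-2-YbbR (12.5 uM). Step 3, read 525/598 nm fluorescence at 0 and 30 min.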
# * = called active by the depositor; ? = inconclusive; · = not tested or not shown; [ ] = remark or other dose. Rows were chosen to be rich in hits. Some 5.2% of all compounds tested hit in one or more screens of this group. Unless noted, calls follow the shape of the dose curve; as a rule, active = well fitted curve in the direction sought with a large enough effect; inconclusive = small, poorly fitted or top-dose-only effect, or another doubt; inactive = no such curve, though single readings can be large; an effect the other way counts as inactive or inconclusive. Unless noted, % is scaled to controls: 0 for no effect and ±100 for the full control effect.
SMILES,FBPA coupling cs,Tau FP inhib,Tau fluor counter,Tau ThT inhib,Sfp inh
CC(C)c1ccc2occ(CC(=O)Nc3cccc(C(F)(F)F)c3)c2c1,·,17.8µM*,?,-4.0%,·
S=c1[nH]c(-c2ccccc2)cn1/N=C/c1ccc(Br)cc1,0.0,-0.1%,-23.5%,?,10.6%
COc1cc(NC(=O)Cn2cc(S(=O)(=O)N3CCC(C)CC3)c3ccccc3c2=O)cc(OC)c1OC,·,?,?,-14.4%,·
CCOC(=O)N/N=C/c1cn(CCCOc2ccc(C)cc2)c2ccccc12,-1.0,10.5%,?,?,7.9%
Cc1ccc2cc(CN(Cc3nnnn3C3CCCCC3)CC3CCCO3)c(=O)[nH]c2c1 (stereo not drawn),-2.7,4.9%,6.8%,-9.4%,7.3%
Cc1ccc(C(=O)/C=C/c2cn(CC(O)CN3CCCCCC3)c3ccccc23)cc1 (stereo not drawn),·,-20.5%,?,12.6µM*,·
CO[C@]1(C)C[C@H]2O[C@]1(C)n1c3ccccc3c3c4c(c5c6ccccc6n2c5c31)C(=O)N(C)C4,4.2,·,·,·,-9.8%
COc1ccccc1NC(c1ccc(Cl)cc1)c1nnc(-c2cccc(F)c2)o1 (stereo not drawn),·,3.6%,-28.8%,-13.2%,·
Cn1cccc1/C=C1\SC(=S)N(NC(=O)c2ccc(F)cc2)C1=O,2.2,-13.4%,?,3.55µM*,-13.4%
Cc1cc(S(=O)(=O)Nc2ccc(O)c(Sc3nc4ccccc4s3)c2)ccc1Cl,·,?,10µM*[quencher],?,·
COc1ccc2nc(Nc3nc(C)c(C(C)=O)s3)sc2c1,2.0,7.3%,?,?,-7.6%
O=C(CCn1cnc2onc(-c3ccc(F)cc3)c2c1=O)Nc1cccc(C(F)(F)F)c1,·,22.4µM*,?,13.7%,·
O=C(Nc1ccc([N+](=O)[O-])cc1)Nc1ccc([N+](=O)[O-])cc1,·,·,·,·,4.1%
Cc1ccc(N=C2NC(=O)/C(=C\c3ccsc3)S2)c(C)c1,5.4,3.2%,5.8%,9.5%,79.4µM*
Cc1cc(OC(C)C)nc(-c2ccccc2O)n1,-0.8,?,-15.4%,?,-0.8%
CCc1nnc(NC(=O)c2ccc(OC)cc2OC)s1,-2.4,4.3%,-2.3%,-5.0%,-3.0%
Cc1ccc(-c2csc(N/N=C/C=C/c3ccccc3)n2)cc1,1.0,14.6%,?,?,-22.9%
Cn1c(NCCCO)nc2c1c(=O)n(Cc1ccccc1F)c(=O)n2C,0.5,8.2%,8.6%,-1.3%,13.5%
CCOC(=O)C1=C(N)Oc2cc(C)[nH]c(=O)c2C1c1ccncc1 (stereo not drawn),0.7,-1.6%,3.8%,-5.3%,17.6%
S=C(NCc1ccccc1)Nc1cccc2cnccc12,-9.0,·,·,·,56.2µM*
CCOc1ccc(S(=O)(=O)NCCN2CCOCC2)c2ccccc12,-8.6,0.9%,-11.7%,-7.5%,79.4µM*
CCOc1ccc(NC(=O)CN(C)S(=O)(=O)c2ccc3[nH]c4c(c3c2)CCCC4)cc1,·,3.8%,14.1µM*[quencher],-16.3%,·
O=C(COc1ccc(Cl)cc1)OCc1csc(Nc2ccccc2)n1,0.1,11.5%,14.1µM*[quencher],?,-13.4%
CN(C)c1ccc(NC(=O)CSc2nc(N)c(C(=O)Nc3ccc(N(C)C)cc3)s2)cc1,-1.2,13.0%,12.6µM*[quencher],2.51µM*,-8.3%
Nc1c(C(=O)NCc2ccco2)sc2nc(N3CCOCC3)c3c(c12)CCCC3,-8.8,?,-12.0%,?,12.6µM*
SMILES,FBPA coupling cs,Tau FP inhib,Tau fluor counter,Tau ThT inhib,Sfp inh
COc1ccc(/C([O-])=C(/C(=S)Nc2ccc(C)c(C)c2)n2c[n+](C)c3ccccc32)cc1OC,2.6,4.2%,-13.0%,-11.8%,44.7µM*
COc1ccc(C(=O)Nc2ccc(-c3nc4ncccc4o3)cc2C)cc1Br,·,1.9%,-8.2%,?,·
CC1=NN(c2ccccc2)C(=O)C1N=Nc1ccc(N)cc1 (stereo not drawn),-18.3,-10.8%,15.8µM*[quencher],11.2µM*,-28.3%
Cc1ccc2c(Sc3ccc(Cl)cc3)c(C(=O)N3CCC(C)CC3)[nH]c2c1,·,3.7%,-25.2%,-8.2%,·
CCOC(=O)c1ccc(NC(=O)c2cn(-c3ccccc3)nc2-c2ccc(Br)cc2)cc1,·,17.8µM*,?,-13.7%,·
COc1ccc(C(=O)N2C(=S)NC(=O)/C2=C\c2ccc(C)cc2)cc1,4.5,1.2%,?,?,50.1µM*
COC(=O)N[C@@H](c1ccc(Br)cc1)C(C(=O)OC)C(=O)OC,1.6,-7.4%,-10.9%,-7.6%,-14.5%
N#CC1=C(S)N(c2ccccc2)C(c2ccco2)NC1=O (stereo not drawn),2.8,-11.7%,-9.7%,4.1%,?
CCN(CC)C(=S)NC(=O)c1cccnc1,0.1,1.7%,1.6%,3.0%,50.1µM*
CC(C)C[C@H](NC(=O)c1nc[nH]c1C(=O)N[C@@H](CC(C)C)C(=O)OC(C)(C)C)C(=O)OC(C)(C)C,-16.2,-12.9%,-22.0%,-12.3%,26.3%
COc1ccc(-c2nc(=S)[nH][nH]2)cc1OC,3.1,3.3%,1.2%,-2.1%,56.2µM*
CC1OC(OC2C(OC3C(O[C@H]4CC[C@]5(C)C6C=C[C@]78OC[C@@]9(CC[C@@H](C)[C@H](C)C97)[C@H](O)C[C@@]8(C)[C@]6(C)CC[C@H]5C4(C)C)OC(C)C(O)C3O)OC(CO)C(O)C2O)C(O)C(O)C1O (stereo partly drawn),1.4,-2.7%,-2.8%,-16.4%,79.4µM*
COc1ccc(N2CSC3=C(C#N)C(c4cccc(OC)c4OC)CC(=O)N3C2)cc1 (stereo not drawn),-29.0,?,-25.4%,17.8µM*,3.55µM*
CCOC(=O)c1ccc(NC(=O)CC2SC(=NC)N(C)C2=O)cc1 (stereo not drawn),-1.1,-1.3%,-12.4%,-12.7%,1.5%
CC(C)c1nn2c(=O)cc(COC(=O)c3cccc(NC(=O)c4ccccc4F)c3)nc2s1,·,2.1%,0.4%,?,·
CCOc1ccc(C(=S)N2CCCC2)cc1,-1.1,5.9%,-5.3%,-9.7%,2.7%
COc1ncc2nc(C)c(=O)n(C)c2n1,0.0,·,·,·,11.1%
Cc1c(C(=O)Nc2ccncc2)sc2nc(-c3ccc(F)cc3)cn12,-16.7,?,-7.0%,-12.5%,-15.0%
O=C(NCc1ccccc1)c1ccc(CSc2nc3cccnc3n2Cc2cccc(F)c2)cc1,·,5.5%,-24.5%,1.0%,·
CC[n+]1c(/C=C2/C=C(C)CC(C)C2)sc2ccccc21 (stereo not drawn),-5.2,-11.7%,-18.8%,?,44.7µM*
CN1CCN(CCCNC(=O)c2ccc(/C=C3\Sc4ccccc4N(Cc4ccccc4F)C3=O)cc2)CC1,1.6,?,-15.7%,?,39.8µM*
O=S(=O)(c1ccc(OC(F)(F)F)cc1)N1CCC(c2nc3ccccc3s2)CC1,·,-4.9%,9.8%,8.5%,·
COc1ccc(NC(=O)c2ccc(-c3ccc(-c4noc(C)n4)cc3C)cc2)cc1OCCN(C)C,1.2,-0.5%,?,?,79.4µM*
COc1ccc2ccccc2c1C1CC(=O)N2CN(Cc3ccco3)CSC2=C1C#N (stereo not drawn),-17.5,?,-23.1%,?,5.62µM*
Cc1ccc(C(=O)NC(=S)NNC(=O)COc2ccc([N+](=O)[O-])cc2)cc1,3.2,·,·,·,70.8µM*
